Here are results for nine molecules from PubChem BioAssay.

Active and inactive are the calls of the source. How the calls were made is not given here.

The test in a line: inhibition of Brca1/Bard1 split-luciferase complementation, confirmation, counter-screen for Mdm2/MdmX interaction inhibitor project, luminescence, single concentration (AID 504668). The settings on record: Brca1/Bard1 bimolecular luciferase complementation counterscreen, at 8 µM, stronger effect = higher value. A general note: A counterscreen serves to expose hits that act by an unwanted route or on another target.
On to `CCCSc1nnc(NC(=O)Nc2ccc(F)cc2)s1`, for which the inhibition – broadly, the share of the control response that was lost under treatment – was 28.5% (active).
Regarding `C=CC[n+]1c(/C=C2\C=Cc3cc(C)ccc3N2CC)ccc2ccccc21`, the inhibition was 28.5% (active).
Take `Oc1c(C(c2cccs2)N2CCN(c3ccccc3)CC2)ccc2cccnc12` (centres undefined): the inhibition is 23.1% (active).
Regarding `O=C(/C=C/c1ccccc1)NC(NC(=S)Nc1cc(Cl)ccc1Cl)C(Cl)(Cl)Cl` (centres undefined), the inhibition is 31.2% (active).
Consider `CCCCCCCCCn1ccc(=N)cc1`, for which the inhibition is 23.6% (active).
On to `COc1ccc(C(NC(=O)c2cccnc2)c2cc(Cl)c3cccnc3c2O)cc1OC` (centres undefined), for which the inhibition is 26.3% (active).
On to `Cc1cc(C(=O)CCl)c(C)n1CCc1ccc(F)cc1`, for which the inhibition is 34.4% (active).
In the case of `COc1ccc(/C(C)=N/NC(=O)c2cccc(S(=O)(=O)N3CCCC3)c2)c(O)c1`, the inhibition was 34.4% (active).
Consider `O=C(c1ccc(S(=O)(=O)c2ccccc2Cl)c([N+](=O)[O-])c1)N1CCN(Cc2ccccc2)CC1`, for which the inhibition was 29.6% (active).
